In the supplement of paper PMC10849652 one finds log2 fold change data, which are given here for 34 targets.

About 7,900 targets were measured; listed, in parts, are those with a hit and a random draw of the rest. About 0.6% of all pairs of compound and target were hits. Unmarked numbers belong to inactive results.

UniProt P50570, sequence (P50570 whole entry, looked up): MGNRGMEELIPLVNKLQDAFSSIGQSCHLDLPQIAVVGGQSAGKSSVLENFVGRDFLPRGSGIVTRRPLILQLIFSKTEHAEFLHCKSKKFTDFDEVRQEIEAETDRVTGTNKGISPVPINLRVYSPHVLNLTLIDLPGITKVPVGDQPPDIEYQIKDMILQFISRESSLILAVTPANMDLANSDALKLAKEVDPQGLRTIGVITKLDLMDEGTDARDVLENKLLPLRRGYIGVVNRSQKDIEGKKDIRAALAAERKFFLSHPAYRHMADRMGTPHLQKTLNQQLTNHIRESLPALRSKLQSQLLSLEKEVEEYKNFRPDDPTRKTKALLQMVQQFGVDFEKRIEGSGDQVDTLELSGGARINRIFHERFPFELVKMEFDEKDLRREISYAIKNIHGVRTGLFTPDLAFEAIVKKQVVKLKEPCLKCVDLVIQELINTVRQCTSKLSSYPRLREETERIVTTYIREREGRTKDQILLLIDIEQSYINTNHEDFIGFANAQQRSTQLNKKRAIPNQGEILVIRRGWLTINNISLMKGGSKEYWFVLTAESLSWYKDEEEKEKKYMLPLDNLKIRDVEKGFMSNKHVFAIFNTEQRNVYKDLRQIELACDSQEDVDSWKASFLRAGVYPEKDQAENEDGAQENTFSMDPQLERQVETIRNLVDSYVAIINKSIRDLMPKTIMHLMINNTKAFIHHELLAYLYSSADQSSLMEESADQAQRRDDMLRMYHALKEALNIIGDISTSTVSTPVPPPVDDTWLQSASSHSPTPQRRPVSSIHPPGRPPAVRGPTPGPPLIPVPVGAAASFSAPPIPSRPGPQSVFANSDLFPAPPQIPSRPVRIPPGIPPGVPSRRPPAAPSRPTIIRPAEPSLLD
UniProt Q8WYA6, sequence (Q8WYA6 whole entry, looked up): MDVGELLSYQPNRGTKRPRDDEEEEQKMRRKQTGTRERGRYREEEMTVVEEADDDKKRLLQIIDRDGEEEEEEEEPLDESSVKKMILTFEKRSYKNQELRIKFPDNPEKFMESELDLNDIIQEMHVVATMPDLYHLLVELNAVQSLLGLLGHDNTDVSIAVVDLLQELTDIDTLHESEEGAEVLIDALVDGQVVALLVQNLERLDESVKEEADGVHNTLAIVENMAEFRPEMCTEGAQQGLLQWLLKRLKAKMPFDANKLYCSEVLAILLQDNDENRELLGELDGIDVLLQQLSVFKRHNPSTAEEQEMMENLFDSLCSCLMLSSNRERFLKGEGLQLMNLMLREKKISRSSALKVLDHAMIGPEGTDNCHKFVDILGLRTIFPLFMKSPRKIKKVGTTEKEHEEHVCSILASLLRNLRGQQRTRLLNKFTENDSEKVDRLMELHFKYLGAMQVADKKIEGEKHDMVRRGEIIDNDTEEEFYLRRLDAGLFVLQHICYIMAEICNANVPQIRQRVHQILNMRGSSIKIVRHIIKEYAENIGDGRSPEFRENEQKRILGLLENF
UniProt Q96KC8, sequence (Q96KC8 whole entry, looked up): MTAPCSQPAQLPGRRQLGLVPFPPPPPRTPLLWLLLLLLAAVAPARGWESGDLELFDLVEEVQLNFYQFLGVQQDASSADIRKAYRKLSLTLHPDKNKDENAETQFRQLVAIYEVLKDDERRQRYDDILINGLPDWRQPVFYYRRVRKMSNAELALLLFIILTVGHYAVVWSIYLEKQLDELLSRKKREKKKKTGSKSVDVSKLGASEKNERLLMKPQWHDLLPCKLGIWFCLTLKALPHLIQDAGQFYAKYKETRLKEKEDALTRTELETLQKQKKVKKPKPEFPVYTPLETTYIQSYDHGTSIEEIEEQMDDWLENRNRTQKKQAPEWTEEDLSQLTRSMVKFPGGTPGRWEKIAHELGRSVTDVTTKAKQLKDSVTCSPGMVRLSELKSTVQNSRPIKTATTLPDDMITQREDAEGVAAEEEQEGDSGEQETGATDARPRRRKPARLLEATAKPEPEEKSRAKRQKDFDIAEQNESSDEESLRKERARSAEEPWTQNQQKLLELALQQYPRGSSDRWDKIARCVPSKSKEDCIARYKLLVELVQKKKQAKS
UniProt Q15392, sequence (Q15392 whole entry, looked up): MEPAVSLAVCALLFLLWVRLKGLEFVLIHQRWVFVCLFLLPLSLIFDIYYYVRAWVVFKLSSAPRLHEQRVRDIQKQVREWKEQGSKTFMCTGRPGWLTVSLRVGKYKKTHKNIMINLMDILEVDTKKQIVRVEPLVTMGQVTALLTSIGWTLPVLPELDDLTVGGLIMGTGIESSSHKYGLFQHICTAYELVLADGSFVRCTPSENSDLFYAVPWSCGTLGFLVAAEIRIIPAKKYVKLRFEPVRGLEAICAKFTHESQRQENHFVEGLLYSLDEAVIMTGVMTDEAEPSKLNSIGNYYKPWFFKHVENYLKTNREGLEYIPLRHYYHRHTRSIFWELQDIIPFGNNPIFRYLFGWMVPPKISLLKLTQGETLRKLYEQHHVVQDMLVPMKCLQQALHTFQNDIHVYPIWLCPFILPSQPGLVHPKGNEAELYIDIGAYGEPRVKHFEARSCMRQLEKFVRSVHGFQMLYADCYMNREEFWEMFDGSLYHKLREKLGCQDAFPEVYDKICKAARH
UniProt O00418, sequence (O00418 whole entry, looked up): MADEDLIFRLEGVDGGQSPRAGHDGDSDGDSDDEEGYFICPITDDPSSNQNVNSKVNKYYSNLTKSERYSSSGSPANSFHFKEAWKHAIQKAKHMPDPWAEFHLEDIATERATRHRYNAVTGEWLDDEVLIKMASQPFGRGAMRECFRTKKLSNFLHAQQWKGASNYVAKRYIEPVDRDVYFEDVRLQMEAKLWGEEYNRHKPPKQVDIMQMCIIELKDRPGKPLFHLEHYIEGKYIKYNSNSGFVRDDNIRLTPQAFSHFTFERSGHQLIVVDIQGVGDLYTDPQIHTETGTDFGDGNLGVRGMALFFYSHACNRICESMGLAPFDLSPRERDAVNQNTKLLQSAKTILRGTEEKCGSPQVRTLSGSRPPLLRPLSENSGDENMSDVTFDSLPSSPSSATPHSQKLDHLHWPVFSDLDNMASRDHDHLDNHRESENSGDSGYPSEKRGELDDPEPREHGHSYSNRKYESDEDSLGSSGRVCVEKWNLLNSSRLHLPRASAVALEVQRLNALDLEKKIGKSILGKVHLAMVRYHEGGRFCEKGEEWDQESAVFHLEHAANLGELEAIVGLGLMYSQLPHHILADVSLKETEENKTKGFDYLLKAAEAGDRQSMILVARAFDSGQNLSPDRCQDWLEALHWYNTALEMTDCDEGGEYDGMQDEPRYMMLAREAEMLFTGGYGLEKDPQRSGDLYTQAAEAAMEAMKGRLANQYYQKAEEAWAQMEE
UniProt P80370, sequence (P80370 whole entry, looked up): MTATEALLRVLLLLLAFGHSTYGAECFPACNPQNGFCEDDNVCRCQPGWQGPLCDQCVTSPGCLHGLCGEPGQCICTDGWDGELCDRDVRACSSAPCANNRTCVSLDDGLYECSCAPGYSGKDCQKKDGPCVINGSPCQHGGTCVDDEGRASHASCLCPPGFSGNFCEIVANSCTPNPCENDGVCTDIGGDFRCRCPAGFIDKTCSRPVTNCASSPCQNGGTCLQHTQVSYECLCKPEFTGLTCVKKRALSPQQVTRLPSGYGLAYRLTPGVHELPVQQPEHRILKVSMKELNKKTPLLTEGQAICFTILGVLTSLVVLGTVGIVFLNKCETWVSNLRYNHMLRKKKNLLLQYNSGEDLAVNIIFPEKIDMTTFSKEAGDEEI
UniProt P10619, sequence (P10619 whole entry, looked up): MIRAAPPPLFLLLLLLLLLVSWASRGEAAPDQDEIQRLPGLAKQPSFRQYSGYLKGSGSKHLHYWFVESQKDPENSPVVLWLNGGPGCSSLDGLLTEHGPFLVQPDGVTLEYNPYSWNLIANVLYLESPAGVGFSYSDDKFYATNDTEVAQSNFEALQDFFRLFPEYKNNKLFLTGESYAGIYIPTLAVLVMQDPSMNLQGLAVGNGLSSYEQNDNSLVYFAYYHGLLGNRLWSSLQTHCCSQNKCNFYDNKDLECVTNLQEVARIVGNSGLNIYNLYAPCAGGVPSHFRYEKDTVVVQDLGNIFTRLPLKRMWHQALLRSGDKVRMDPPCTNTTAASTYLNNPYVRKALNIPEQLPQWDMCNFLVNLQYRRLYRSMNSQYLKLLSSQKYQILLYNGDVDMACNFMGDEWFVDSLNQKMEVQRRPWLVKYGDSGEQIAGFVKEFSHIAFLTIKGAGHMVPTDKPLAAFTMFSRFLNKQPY
UniProt Q15369, sequence (Q15369 whole entry, looked up): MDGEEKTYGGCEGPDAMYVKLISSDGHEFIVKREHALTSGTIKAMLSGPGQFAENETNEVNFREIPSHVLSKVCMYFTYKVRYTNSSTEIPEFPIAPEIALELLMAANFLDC
UniProt Q99848, sequence (Q99848 whole entry, looked up): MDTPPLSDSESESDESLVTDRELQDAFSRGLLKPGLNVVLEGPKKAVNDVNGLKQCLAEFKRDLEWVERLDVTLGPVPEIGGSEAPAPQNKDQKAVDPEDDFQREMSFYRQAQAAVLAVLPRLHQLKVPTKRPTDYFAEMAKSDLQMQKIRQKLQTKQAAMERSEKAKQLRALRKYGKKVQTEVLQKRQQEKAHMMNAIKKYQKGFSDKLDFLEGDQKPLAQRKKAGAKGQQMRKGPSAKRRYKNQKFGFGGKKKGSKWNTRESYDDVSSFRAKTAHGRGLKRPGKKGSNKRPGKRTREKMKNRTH
UniProt Q9NV06, sequence (Q9NV06 whole entry, looked up): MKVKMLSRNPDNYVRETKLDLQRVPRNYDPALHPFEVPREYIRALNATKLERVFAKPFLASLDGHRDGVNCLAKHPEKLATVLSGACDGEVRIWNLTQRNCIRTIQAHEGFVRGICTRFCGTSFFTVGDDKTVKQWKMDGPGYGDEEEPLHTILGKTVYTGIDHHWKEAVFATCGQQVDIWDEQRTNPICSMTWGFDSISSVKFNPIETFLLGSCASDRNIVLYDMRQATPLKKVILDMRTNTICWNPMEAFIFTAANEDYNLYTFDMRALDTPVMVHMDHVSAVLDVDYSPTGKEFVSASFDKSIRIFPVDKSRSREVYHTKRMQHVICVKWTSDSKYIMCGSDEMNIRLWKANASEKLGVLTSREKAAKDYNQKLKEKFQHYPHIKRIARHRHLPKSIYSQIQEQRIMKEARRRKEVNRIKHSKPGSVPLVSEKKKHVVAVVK

Compound in the experiment: c1cn2cc(-c3ccc4cn[nH]c4c3)nc(Nc3ccc(N4CCOCC4)cc3)c2n1 [entospletinib]
Nature of the experiment: log2 fold change, soluble protein after heating vs DMSO (PISA); higher = thermal stabilisation; K562 cells, 10 uM, 30 min; active = over 0.2 and 3.5 SD of the protein, either way, in both replicates (recomputed). The method in brief:
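Thermal stability values are relative to control samples and come from duplicates. They are expressed as log2 fold changes. For measurement, K562 cells (2×10^6 cells/mL) received 10 μM compound for 30 min, and aliquots were heated for 3 min over 48°C-58°C, pooled, and extracted at 4°C in PBS with 0.5% NP-40. Soluble protein, the supernatant after 21,000xg for 90 min, was quantified by TMTpro 16plex LC-MS/MS with equalised channel sums.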
Turning to DHPS (UniProt P49366), the log2 fold change is -0.003. In the case of CTNNBL1 (UniProt Q8WYA6), the log2 fold change was 0.069.

In the case of CTSA (UniProt P10619), the log2 fold change was 0.041. As for ELOC (UniProt Q15369), the log2 fold change was 0.028. To DLK1 (UniProt P80370) belongs 0.076.

In the case of EEA1 (UniProt Q15075), the log2 fold change is -0.005. In the case of CTNNB1 (UniProt P35222), the log2 fold change is -0.212. Regarding DTYMK (UniProt P23919), the log2 fold change is 0.013.

With EIF4A1 (UniProt P60842), the log2 fold change is -0.083. To DBNL isoform 3 (UniProt Q9UJU6) belongs -0.087; to DDB1 isoform 2 (UniProt Q16531), 0.162.

Take DHRS1 (UniProt Q96LJ7): the log2 fold change was -0.613. Next, DCAF12 (UniProt Q5T6F0): 0.025. To DHFR (UniProt P00374) belongs 0.013; to DNAJC1 (UniProt Q96KC8), 0.015. Next, EEF2K (UniProt O00418): 0.09; FAM114A2 (UniProt Q9NRY5): -0.022; DCAF6 isoform 3 (UniProt Q58WW2): -0.008. In the case of DHCR24 (UniProt Q15392), the log2 fold change was -0.016. To FAM207A (UniProt Q9NSI2) belongs 0.013; to DHCR7 (UniProt Q9UBM7), -0.045. To EBNA1BP2 (UniProt Q99848) belongs 0.031.

For DNTTIP2 (UniProt Q5QJE6), the log2 fold change is 0.108.

Take EIF3J (UniProt O75822): the log2 fold change is -0.005.

With DNAJC19 (UniProt Q96DA6), the log2 fold change was 0.026.

Turning to DCAF16 (UniProt Q9NXF7), the log2 fold change is 0. In the case of CTSB (UniProt P07858), the log2 fold change is 0.008. Next, DCTN1 isoform 4 (UniProt Q14203): 0.061; DNM2 (UniProt P50570): -0.017; FAM117A (UniProt Q9C073): 0.067.

Turning to DNM2 isoform 4 (UniProt P50570), the log2 fold change is -0.257.

In the case of EXTL2 (UniProt Q9UBQ6), the log2 fold change is 0.03. Take DCAF13 (UniProt Q9NV06): the log2 fold change was 0.061. To FAM83D (UniProt Q9H4H8) belongs 0.028.
